# Assay results from PubChem BioAssay (NCATS).
# Values joined by “and” are separate entries in the source; they are usually repeats but may differ in a detail not shown here. Identical values can stand only once. A number with no mark means an inactive call. A call without a number means that no potency is given here. Active and inactive are the calls of the source. Unless noted, calls follow the shape of the dose curve; as a rule, active = well fitted curve in the direction sought with a large enough effect; inconclusive = small, poorly fitted or top-dose-only effect, or another doubt; inactive = no such curve, though single readings can be large; an effect the other way counts as inactive or inconclusive.
# How the values were obtained:
# [1] = Cellular Toxicity (caspase-3) BJ (AID 658);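 also: cells exposed to compound for 16 hours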
# Outline: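 Caspase-Glo 3/7 luminescence, read 1 hr after reagent at room temperature, in normal BJ fibroblasts exposed 16 hours at 37 °C. AC50 values from Hill-equation concentration-response, scaled between DMSO basal and 10 uM staurosporine as 100%.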
# [2] = Cellular Toxicity (caspase-3) Mesangial (AID 660); conditions: Potency: caspase-3 activation;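 also: combined caspase 3 and 7 activity read by Caspase-Glo luminescence; cells exposed to compound for 16 h before the caspase read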
# Outline: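 Luminescent Caspase-Glo 3/7 readout (aminoluciferin substrate cleavage, 20 min RT) after 16 h compound exposure at 37 °C of normal human mesangial cells. Signal increase normalized between DMSO basal and 100 uM tamoxifen; Hill-equation AC50.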
# [3] = Cellular Toxicity (caspase-3) H-4-II-E (AID 663); conditions: H-4-II-E rat hepatoma, scaled: DMSO 0%, 100 µM tamoxifen 100%; at 92.2 µM (top of the series);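 also: cells exposed to compound for 16 hr before readout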
# Outline: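 Caspase 3/7 activation measured by luminescent aminoluciferin substrate cleavage after 16 hr compound treatment of H-4-II-E cells in complete medium. Increase normalized between DMSO (basal) and 100 uM tamoxifen (100%); Hill-equation AC50 from concentration-response.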
# [4] = Cellular Toxicity (caspase-3) Hek293 (AID 664); conditions: HEK293 caspase-3 activation, DMSO = 0%, 100 µM tamoxifen = 100%; at 92.2 µM (top of the series);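 also: cells exposed to compound for 16 h at 37 °C before readout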
# Outline: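 Luminescent Caspase-Glo 3/7 readout (aminoluciferin release) in HEK293 cells after 16 h compound treatment, 37 °C. Normalization: DMSO = basal, 100 uM tamoxifen = 100% stimulation. Concentration-response fitted with standard Hill equation for AC50.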
# [5] = Cellular Toxicity (caspase-3) NIH 3T3 (AID 666)
# Outline: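 NIH 3T3, 1000 cells/well, 5 hr settle then 16 hr compound at 37°C; Caspase-Glo 3/7, 20 min RT, luminescence. DMSO = basal, 100 uM tamoxifen = 100%. Hill-equation AC50, qHTS.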
# [6] = MultiTox-Fluor Cytotoxicity Assay - LYMP1-001 - Dead Cells (AID 946); also: potency is read from the fitted curve at half-maximal effect
# Outline: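 Seed 2500 LYMP1-001 cells/well, incubate 5 hr at 37 C; add compound, 16 hr at 37 C; add MultiTox-Fluor reagent, 60 min RT; read dead-cell fluorescence Ex/Em=485/520. Normalize to DMSO and 15 uM tetraoctylammonium bromide.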
# [7] = MultiTox-Fluor Cytotoxicity Assay - LYMP1-002 - Dead Cells (AID 960); also: nearly all actives have a fitted effect of over 60% in size; also: potency is read from the fitted curve at half-maximal effect
# Outline: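 Readout: fluorescence at 485/520 from cell-impermeant bis-AAF-R110 cleaved by proteases leaking from damaged cells. LYMP1-002 lymphoblastoid line, 16 hr compound treatment at 37 C, concentration-response in qHTS format; Hill-equation AC50 values.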
# [8] = Cell Viability - LYMP2-004 (AID 966); also: nearly all actives have a fitted effect of over 65% in size; also: potency is read from the fitted curve at half-maximal effect
# Outline: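 Luminescent ATP read-out (CellTiter-Glo, 30 min RT) after 24 hr compound exposure at 37 C; 2500 lymphoblastoid cells/well, complete medium. Decrease in ATP = cytotoxicity; AC50 from standard Hill model.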
# [9] = Cell Viability - LYMP2-002 (AID 977); also: potency is read from the fitted curve at half-maximal effect
# Outline: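 Human lymphoblastoid cells (2500/well) in complete medium were preincubated 5 hr at 37 C, then exposed to compounds for 24 hr at 37 C. Intracellular ATP was read by CellTiter-Glo luminescence; AC50 came from Hill-equation concentration-response fits.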
# [10] = Cell Viability - LYMP2-006 (AID 978); also: nearly all actives have a fitted effect of over 60% in size; also: potency is read from the fitted curve at half-maximal effect
# Outline: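 In this cytotoxicity screen, the human lymphoblastoid line grew in complete medium with test compounds for 24 hr at 37 C. Cellular ATP served as the viability signal.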
# [11] = Cell Viability - LYMP2-010 (AID 981); also: nearly all actives have a fitted effect of over 55% in size; also: potency is read from the fitted curve at half-maximal effect
# Outline: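 qHTS cytotoxicity, 1536-well: 2500 cells/well, 5 hr settle, 24 hr compound at 37 C, CellTiter-Glo 30 min RT, luminescence read. Decrease in ATP = toxicity; AC50 via standard Hill equation. Positive control tetraoctylammonium bromide.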
# [12] = Cell Viability - LYMP2-014 (AID 983); also: nearly all actives have a fitted effect of over 50% in size; also: potency is read from the fitted curve at half-maximal effect
# Outline: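 2500 cells/well, 5 hr 37 C; cpd 24 hr 37 C, complete medium; CellTiter-Glo 30 min RT, luminescence; ATP loss = toxicity; AC50 via Hill eqn; tetraoctylammonium bromide positive control.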
# [13] = Cell Viability - LYMP2-016 (AID 984); also: nearly all actives have a fitted effect of over 55% in size; also: potency is read from the fitted curve at half-maximal effect
# Outline: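 Concentration-dependent ATP depletion measured in LYMP2-016 lymphoblastoid cells, 24 h, 37 C; luciferase-based luminescent detection; Hill-equation AC50.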
# [14] = Cell Viability - LYMP2-022 (AID 987); also: nearly all actives have a fitted effect of over 55% in size; also: potency is read from the fitted curve at half-maximal effect
# Outline: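 Luminescent ATP read-out (CellTiter-Glo, 30 min, RT) after 24 hr, 37 C compound exposure of 2500 human lymphoblastoid cells/well in complete medium. Cytotoxicity taken as concentration-dependent ATP loss; AC50 from standard Hill equation.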
# [15] = Cell Viability - LYMP2-024 (AID 988); also: nearly all actives have a fitted effect of over 60% in size; also: potency is read from the fitted curve at half-maximal effect
# Outline: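 ATP-based luminescence (CellTiter-Glo, 30 min RT) after 24 h compound exposure at 37 C of 2500 lymphoblastoid cells/well; decrease in ATP taken as cytotoxicity. qHTS concentration-response fitted to standard Hill equation for AC50.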
# [16] = biological target: Glucocorticoid receptor (Homo sapiens) (UniProt P04150); assay: qHTS assay for small molecule agonists of glucocorticoid receptor signaling (AID 588532; active = well fitted curve in the direction sought with a large enough effect in the signal ratio, with a control signal flat; inconclusive = small, poorly fitted or top-dose-only effect, or a change in a side signal; inactive = no such curve, though single readings can be large or run the other way; the % refers to the signal ratio; also: potency is read from the fitted curve at half-maximal effect); conditions: HeLa MMTV-bla, beta-lactamase ratio, agonist, 18 h; activation: active compounds read high, percent of dexamethasone control, DMSO zero
# Sequence of Glucocorticoid receptor (Homo sapiens) (P04150 whole entry, looked up): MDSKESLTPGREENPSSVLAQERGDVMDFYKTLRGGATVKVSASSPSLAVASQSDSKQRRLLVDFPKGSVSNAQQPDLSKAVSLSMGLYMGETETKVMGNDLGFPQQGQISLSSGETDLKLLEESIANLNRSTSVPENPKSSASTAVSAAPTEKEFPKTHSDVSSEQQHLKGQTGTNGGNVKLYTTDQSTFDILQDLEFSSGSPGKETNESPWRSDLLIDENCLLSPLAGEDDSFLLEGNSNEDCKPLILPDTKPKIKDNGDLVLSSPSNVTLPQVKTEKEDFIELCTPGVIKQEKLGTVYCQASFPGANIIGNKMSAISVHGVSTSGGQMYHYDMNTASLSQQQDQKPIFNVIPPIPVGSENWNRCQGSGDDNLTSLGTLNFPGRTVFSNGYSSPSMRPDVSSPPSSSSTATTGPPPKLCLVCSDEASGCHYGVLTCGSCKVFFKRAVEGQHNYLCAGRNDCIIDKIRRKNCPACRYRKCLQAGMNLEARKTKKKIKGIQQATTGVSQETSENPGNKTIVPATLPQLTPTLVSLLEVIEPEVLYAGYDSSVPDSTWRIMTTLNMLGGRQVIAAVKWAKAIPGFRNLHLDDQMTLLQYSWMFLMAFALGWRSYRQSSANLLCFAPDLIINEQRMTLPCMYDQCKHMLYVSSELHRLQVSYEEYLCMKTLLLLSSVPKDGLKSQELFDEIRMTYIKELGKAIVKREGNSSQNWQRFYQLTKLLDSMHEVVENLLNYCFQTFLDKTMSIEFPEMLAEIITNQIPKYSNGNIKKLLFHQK
# Outline: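 Quantitative HTS using CellSensor MMTV-bla HeLa cells in charcoal/dextran-treated serum; compounds tested up to 92 uM. After 18 h at 37 C, CCF4 dye reported reporter induction.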
# [17] = qHTS assay for small molecule disruptors of the mitochondrial membrane potential - 5 hr assay (AID 651755; calls by dose curve; also: nearly all actives have a fitted effect of over 40% in size; also: potency is read from the fitted curve at half-maximal effect)
# Outline: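 Membrane-potential dye readout: red aggregate (540 ex/590 em) versus green monomer (490 ex/535 em) fluorescence after 30 min dye loading, following 5 hr compound exposure at 37C of overnight-plated HepG2 cells.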
# [18] = biological target: Peroxisome proliferator-activated receptor alpha (Homo sapiens) (UniProt Q07869); assay: qHTS assay for small molecule agonists of the peroxisome proliferator-activated receptor alpha (PPARalpha) signaling pathway (AID 651778); conditions: PathHunter PPARalpha complementation, chemiluminescence, 6 h; max response: active compounds read high
# Sequence of Peroxisome proliferator-activated receptor alpha (Homo sapiens) (Q07869 whole entry, looked up): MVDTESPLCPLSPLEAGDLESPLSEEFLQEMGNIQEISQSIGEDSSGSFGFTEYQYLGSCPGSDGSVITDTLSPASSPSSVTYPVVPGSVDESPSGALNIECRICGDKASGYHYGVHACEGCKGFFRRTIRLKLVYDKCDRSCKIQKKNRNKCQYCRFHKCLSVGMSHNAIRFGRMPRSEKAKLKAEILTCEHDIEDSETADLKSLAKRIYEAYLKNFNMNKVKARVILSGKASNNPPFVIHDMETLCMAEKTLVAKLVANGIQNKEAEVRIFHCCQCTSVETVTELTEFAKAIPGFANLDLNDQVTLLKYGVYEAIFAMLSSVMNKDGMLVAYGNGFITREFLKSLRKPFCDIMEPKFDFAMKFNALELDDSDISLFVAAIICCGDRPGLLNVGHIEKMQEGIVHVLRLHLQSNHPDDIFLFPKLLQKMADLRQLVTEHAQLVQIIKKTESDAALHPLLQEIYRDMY
# Outline: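 Chemiluminescence from complemented enzyme reported PPARalpha activation in cells after 6 hr of compound treatment at 37 C. The detection reagent was incubated for 60 min at room temperature, and compounds were scored as agonists.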
# [19] = biological target: Estrogen receptor (Homo sapiens) (UniProt P03372); assay: qHTS assay for small molecule antagonists of estrogen receptor alpha signaling (AID 588513; active = well fitted curve in the direction sought with a large enough effect in the signal ratio, with a control signal flat, not every such curve was filed as active; inconclusive = small, poorly fitted or top-dose-only effect, or effect the other way, or a change in a side signal; inactive = no such curve, though single readings can be large or run the other way; the % refers to the signal ratio; also: potency is read from the fitted curve at half-maximal effect)
# Sequence of Estrogen receptor (Homo sapiens) (P03372 whole entry, looked up): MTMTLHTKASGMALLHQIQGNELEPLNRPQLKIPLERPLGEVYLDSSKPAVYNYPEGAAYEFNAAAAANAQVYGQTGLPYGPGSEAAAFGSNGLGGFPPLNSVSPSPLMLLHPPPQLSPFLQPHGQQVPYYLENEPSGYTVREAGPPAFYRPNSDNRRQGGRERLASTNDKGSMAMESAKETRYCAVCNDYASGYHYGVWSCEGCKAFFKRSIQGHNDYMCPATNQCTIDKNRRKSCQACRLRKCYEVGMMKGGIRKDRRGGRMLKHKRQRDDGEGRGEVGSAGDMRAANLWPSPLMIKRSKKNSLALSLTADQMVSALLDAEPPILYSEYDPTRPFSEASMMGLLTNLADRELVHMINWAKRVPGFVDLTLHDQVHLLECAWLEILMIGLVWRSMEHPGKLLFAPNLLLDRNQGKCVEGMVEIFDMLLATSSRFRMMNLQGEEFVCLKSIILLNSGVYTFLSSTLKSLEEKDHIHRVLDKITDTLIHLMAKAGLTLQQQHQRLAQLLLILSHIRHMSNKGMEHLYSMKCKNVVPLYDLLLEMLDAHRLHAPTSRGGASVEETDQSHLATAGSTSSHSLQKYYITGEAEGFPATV
# Outline: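 Antagonist-mode qHTS in ER-alpha-UAS-bla HEK 293 cells: compound titration, 0.5nM estradiol for 18 h, CCF4 fluorescence, Hill-derived IC50.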
# [20] = biological target: Cytochrome P450 3A4 (Homo sapiens) (UniProt P08684); assay: qHTS Assay for Activators of Cytochrome P450 3A4 (AID 885); also: nearly all actives have a fitted effect of over 65% in size
# Sequence of Cytochrome P450 3A4 (Homo sapiens) (P08684 whole entry, looked up): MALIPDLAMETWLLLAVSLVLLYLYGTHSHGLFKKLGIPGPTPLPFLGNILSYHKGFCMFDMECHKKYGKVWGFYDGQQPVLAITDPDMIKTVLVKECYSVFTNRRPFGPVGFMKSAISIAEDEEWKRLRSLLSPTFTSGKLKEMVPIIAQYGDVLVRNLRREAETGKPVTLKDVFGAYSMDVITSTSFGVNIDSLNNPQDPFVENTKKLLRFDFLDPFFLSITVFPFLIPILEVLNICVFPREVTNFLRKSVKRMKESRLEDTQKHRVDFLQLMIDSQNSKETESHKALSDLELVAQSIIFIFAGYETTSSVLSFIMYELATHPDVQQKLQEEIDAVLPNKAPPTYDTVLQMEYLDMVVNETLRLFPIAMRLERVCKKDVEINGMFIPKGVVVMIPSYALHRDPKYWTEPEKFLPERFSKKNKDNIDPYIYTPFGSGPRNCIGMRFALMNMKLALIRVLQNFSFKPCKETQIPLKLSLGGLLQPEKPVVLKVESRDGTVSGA
# Outline: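 Activators are scored by enhanced luminescence from CYP3A4 conversion of luciferin-PPXE (25uM, equal to KM) to luciferin, after 60 min at RT with an NADPH-regenerating system.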
smiles,measurement,setting,value
N#CSCSC#N,outcome,[1],inactive
same,Potency,[2],inactive
same,caspase-3 activation,[3],-3.87%
same,caspase-3 activation,[4],-10.2%
same,outcome,[5],inactive
same,Potency,[6],25.1 µM (active)
same,Potency,[7],10 µM (active)
same,Potency,[8],6.31 µM (active)
same,Potency,[9],10 µM (active)
same,Potency,[10],12.6 µM (active)
same,Potency,[11],3.98 µM (active)
same,Potency,[12],7.94 µM (active)
same,Potency,[13],7.94 µM (active)
same,Potency,[14],5.01 µM (active)
same,Potency,[15],3.98 µM (active)
same,activation,[16],0.19%
same,Potency,[17],inactive
same,max response,[18],-10% and -5.06%
FC(F)(F)c1ccc(Cl)cc1,outcome,[1],inactive
same,Potency,[2],inactive
same,caspase-3 activation,[3],1.12%
same,caspase-3 activation,[4],3.4%
same,outcome,[5],inactive
same,Potency,[6],inactive
same,Potency,[7],inactive
same,Potency,[8],inactive
same,Potency,[9],inactive
same,Potency,[10],inactive
same,Potency,[11],inactive
same,Potency,[12],inactive
same,Potency,[13],inactive
same,Potency,[14],inactive
same,Potency,[15],inactive
same,Potency,[19],inactive
same,activation,[16],4.86%
same,Potency,[17],inactive
same,max response,[18],1.19% and -0.788%
c1ccc2cc3c(cc2c1)-c1cccc2cccc-3c12,outcome,[1],inactive
same,Potency,[2],inactive
same,caspase-3 activation,[3],0.959%
same,caspase-3 activation,[4],-1.28%
same,outcome,[5],inactive
same,Potency,[6],inactive
same,Potency,[7],inactive
same,Potency,[8],inactive
same,Potency,[9],inactive
same,Potency,[10],inactive
same,Potency,[11],inactive
same,Potency,[12],inactive
same,Potency,[13],inactive
same,Potency,[14],inactive
same,Potency,[15],inactive
same,Potency,[19],inactive
same,Potency,[16],15.8 µM (active)
same,Potency,[17],6.68 µM (active)
C#CCO,outcome,[1],inactive
same,Potency,[2],inactive
same,caspase-3 activation,[3],0.354%
same,caspase-3 activation,[4],1.98%
same,outcome,[5],inactive
same,Potency,[6],inactive
same,Potency,[7],inactive
same,Potency,[8],inactive
same,Potency,[9],inactive
same,Potency,[10],inactive
same,Potency,[11],inactive
same,Potency,[12],inactive
same,Potency,[13],inactive
same,Potency,[14],inactive
same,Potency,[15],inactive
same,Potency,[19],inactive
same,activation,[16],0.566%
same,max response,[18],-1.68%
C=C(CC1(C(C)NP(=O)(c2ccccc2)c2ccccc2)CC1)c1ccccc1 (configuration not stated),Potency,[20],inactive
ClC1=C(Cl)C2(Cl)C3C(Cl)C(Cl)CC3C1(Cl)C2(Cl)Cl (configuration not stated),Potency,[12],inactive
same,activation,[16],17.3%
O=[N+]([O-])C(Br)Br,Potency,[7],inactive
same,Potency,[8],25.1 µM (active)
same,Potency,[9],10 µM (active)
same,Potency,[10],20 µM (active)
same,Potency,[11],7.94 µM (active)
same,Potency,[12],15.8 µM (active)
same,Potency,[14],12.6 µM (active)
same,Potency,[15],7.94 µM (active)
same,activation,[16],-5.74%
same,max response,[18],-3.58%
[Cd+2].[Cl-].[Cl-],caspase-3 activation,[3],-2.46%
same,Potency,[7],inactive
same,Potency,[11],50.1 µM (active)
same,Potency,[14],39.8 µM (active)
same,Potency,[19],44.7 µM [inconclusive] (active)
same,max response,[18],-8.85%
